# In the supplement of paper PMC6555819:
# How the values were obtained:
# Assay in all cases: PBM binding z-score (relative to random genomic background probes); higher = stronger binding; sequences stand for … in GC…GCGATTGACAGCGTAGAATGAAGG
# [1] = system: FXR:RXRa (NR concentration 270 nM, RXRa partner concentration 90 nM)
# Outline: (§1)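 The probes on custom Agilent 4×180K protein-binding microarrays were double-stranded, with 34-nt variable regions bearing direct-repeat seeds, single-nucleotide variants, half-site ablations and random human genomic background sequences. Incubation lasted 1 h with ligand-free nuclear receptor dimers in PBS pH 7.4, 2% milk, 0.02% Triton X-100, 1 mM DTT, 0.2 mg/mL BSA and 0.4 mg/ml salmon testes DNA. Antibodies against each partner (one per run) detected bound dimers, and fluorescence scans were regression-normalized. Binding z-scores take the random background probes as reference.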
# [2] = system: LXRa:RXRa (NR concentration 270 nM, RXRa partner concentration 90 nM)
# Outline: as §1
# [3] = system: LXRa homodimer (NR concentration 270 nM)
# Outline: as §1
# [4] = system: LXRb:RXRa (NR concentration 270 nM, RXRa partner concentration 90 nM)
# Outline: as §1
# [5] = system: LXRb homodimer (NR concentration 270 nM)
# Outline: as §1
# [6] = system: PPARa:RXRa (NR concentration 270 nM, RXRa partner concentration 90 nM)
# Outline: as §1
# [7] = system: PPARg:RXRa (NR concentration 180 nM, RXRa partner concentration 90 nM)
# Outline: as §1
# [8] = system: PPARg:RXRa 270nM:90nM, anti-RXR (NR concentration 270 nM, RXRa partner concentration 90 nM)
# Outline: as §1
# [9] = system: PPARg:RXRa 30nM:10nM, anti-RXR (NR concentration 30 nM, RXRa partner concentration 10 nM)
# Outline: as §1
# [10] = system: PPARg:RXRa 90nM:30nM, anti-RXR (NR concentration 90 nM, RXRa partner concentration 30 nM)
# Outline: as §1
# [11] = system: PPARg:RXRa DBDmut IVT, anti-RXR (DBD mutation: RXRa K156A/R161A, NR concentration 270 nM, RXRa partner concentration 90 nM)
# Outline: as §1
# [12] = system: PPARg:RXRa IVT, anti-PPARg (NR concentration 270 nM, RXRa partner concentration 90 nM)
# Outline: as §1
# [13] = system: PPARg DBDmut:RXRa IVT, anti-PPARg (DBD mutation: PPARg1 K132A/R137A, NR concentration 270 nM, RXRa partner concentration 90 nM)
# Outline: as §1
# [14] = system: PPARg DBDmut IVT, anti-PPARg (DBD mutation: PPARg1 K132A/R137A, NR concentration 270 nM)
# Outline: as §1
# [15] = system: PPARg homodimer (NR concentration 180 nM)
# Outline: as §1
# [16] = system: PXR:RXRa (NR concentration 270 nM, RXRa partner concentration 90 nM)
# Outline: as §1
# [17] = system: PXR homodimer (NR concentration 270 nM)
# Outline: as §1
# [18] = system: RARa:RXR (NR concentration 270 nM, RXRa partner concentration 90 nM)
# Outline: as §1
# [19] = system: RARa homodimer (NR concentration 270 nM)
# Outline: as §1
# [20] = system: RARb:RXRa (NR concentration 270 nM, RXRa partner concentration 90 nM)
# Outline: as §1
Sequence,PBM binding z-score [1],PBM binding z-score [2],PBM binding z-score [3],PBM binding z-score [4],PBM binding z-score [5],PBM binding z-score [6],PBM binding z-score [7],PBM binding z-score [8],PBM binding z-score [9],PBM binding z-score [10],PBM binding z-score [11],PBM binding z-score [12],PBM binding z-score [13],PBM binding z-score [14],PBM binding z-score [15],PBM binding z-score [16],PBM binding z-score [17],PBM binding z-score [18],PBM binding z-score [19],PBM binding z-score [20]
TCTGCTAGGTCAACGATGGTGAGCTAATCTGCTA,2.96,1.8,-0.337,1.15,-0.262,2.95,2.17,3.07,1.74,2.39,4.06,4.11,0.101,-0.356,0.2,0.739,-1.18,1.68,-1.07,3.98
CCTCGGAGGACAGAAGGTCAGAGGTGTCCGCTTT,1.1,1.45,0.406,0.796,-0.636,2.06,0.463,1.58,-0.408,0.771,-0.101,0.357,-1.36,-1.55,0.853,1.4,0.183,2.11,0.0276,3.32
CCTAGCAGGCCAATCTGGGTCACGCAAGGCTTGA,1.04,1.43,-0.342,0.849,-1.08,3.34,3.18,3.08,0.775,2.35,4.65,5.54,0.23,-0.484,0.454,1.48,-0.572,2.17,-0.583,1.92
ATATGTAGGTTACATTCGGGTCATTCAGGCTATG,2.91,4.73,1.76,3.19,1.04,4.3,5.53,5.07,2.31,4.62,7.46,7.26,5.28,2.88,2.4,3.85,3.72,3.65,1.02,2.32
ATATGTAGGTTACATCCGGGTCATGCAGGCTATG,2.18,3.82,0.802,2.38,0.427,4.45,6.06,5.18,2.64,4.3,7.41,7.25,2.04,1.91,1.38,3.26,0.751,3.55,0.629,2.36
ATCTCTATGTAAAGATAGTTCAGTGAATGCAAAT,-0.132,0.583,0.163,0.261,0.232,0.222,0.759,0.0606,0.319,0.173,-0.623,-0.061,0.754,1.67,0.106,0.604,0.457,0.433,0.866,0.242
ATCTCTAGGTAAGACTCAGTTCAGTTAAGAACGC,0.593,0.555,0.553,0.321,1.02,0.229,0.0463,0.424,0.445,0.237,2.13,1.36,0.719,0.801,1.1,1.11,1.83,0.499,1.6,0.431
CCAGACAGGTGAAAGGTAACTTAGTCTGGTACGC,0.545,0.539,-0.368,0.935,-0.486,3.31,5.21,5.6,3.58,5.77,2.21,2.75,0.0771,-0.396,0.712,0.936,-0.035,1.59,0.346,1.15
CCTTACGGGTCACCAGGTTATAGCACGACGAGCG,5.57,4.07,0.342,3.43,0.0793,5.41,6.15,6.21,2.59,4.99,3.46,5.18,0.0764,-0.404,2.34,3.72,-0.0319,4.62,1.27,4.27
ATACGTAGGTTAAGGGTCATTCAGGTTGGTTCGC,5.1,4.98,2.92,4.46,1.03,5.41,7.56,7.6,6.33,8.26,1.41,3.8,0.783,0.775,3.98,5.7,2.65,6.55,2.24,3.7
ACAGAAAGGTGATGAAGGTAACTCAGGCTATCAT,0.335,0.618,0.115,0.477,-0.456,1.51,1.02,1.12,0.27,0.787,0.962,1.45,0.665,0.683,0.688,0.335,0.0962,0.91,0.63,1.74
ACTTACGGGTCAACGAGGTTATACCACGCGTATA,6.87,5.39,1.14,4.59,0.838,5.83,5.59,5.57,1.82,4.26,3.73,3.99,1.8,1.74,2.9,5.43,4.36,5.72,1.26,4.34
ACTCGGAGGACAAAGCTCAGAGCTACGCCAGTGA,-0.419,-0.663,-0.768,-1.06,-0.958,-0.608,0.401,-0.00696,-0.67,-0.314,-0.219,-0.357,-0.787,-1.32,-1.15,-0.902,-0.759,-1.14,-0.639,0.77
CCGACTGGGGCAGAAAGGTTATCATACCATCCGG,0.492,0.483,0.0667,0.849,-0.748,2.05,1.7,2.27,0.694,2.13,1.78,1.73,-1.01,-1.06,0.664,0.873,0.149,1.85,-0.196,1.68
ATATGTAGGTTACATCCGCGTCATTCAGGCTATG,0.387,1.31,0.198,0.733,0.789,3.15,4.94,3.92,1.86,3.52,7.33,7.28,2.01,1.99,0.907,0.229,0.0394,0.412,0.447,0.941
CCGAGTAGGTTATGGGGCATTTAGGCAACGGTGA,0.297,0.407,0.011,0.603,-0.473,2.22,3.51,4.47,2.4,4.37,3.07,3.53,-0.425,-0.513,2.12,-0.00225,-0.192,0.292,0.0296,0.919
CTCGGAAGGTCGGTTGAGGTGAGTATACGGATAA,2.43,0.338,-0.673,0.113,-0.399,1.01,-0.0465,-0.0669,-0.473,-0.159,-0.598,0.491,-0.365,-0.461,0.527,1.84,-0.347,0.849,-0.2,1.89
AGAACGAGGGCAATGAGTTGATAGCTCGGGTGGC,0.0898,-0.196,-0.745,-0.286,-0.548,1.23,1.03,0.695,-0.213,0.434,3.68,2.41,0.337,-0.763,-0.195,1.36,5.33,0.0914,-0.796,2.08
GGAACGAGGGCATTCGAGTTGATAGCTTGGCGAT,1.76,1.65,-0.471,0.207,-0.992,1.36,0.667,0.802,-0.342,0.275,3.44,2.2,-0.209,-0.379,-0.157,3.79,1.99,0.494,-1,1.87
TCTCGTTGGTCACGGAGGTCACACACGACGGGTA,3.3,3.62,1.88,3.75,1.11,3.85,2.5,3.71,2.93,3.47,1.58,3.31,0.735,1.33,2.82,4.37,0.995,4.41,1.01,4.02
CCTCAAAGTTCAACTAAGGTAACGTAAAGCACGC,6.89,6.33,4.64,4.52,2.85,5.12,3.17,4.09,1.44,2.86,0.946,0.996,1.12,0.201,4.29,5.71,4.04,4.47,3.41,5.33
CCTTCTAGGTCATGGTCAGCTAATCTACAGTATG,3.87,2.77,0.676,2.12,0.355,4.37,5.63,5.39,2.57,4.28,7.22,6.72,1.58,1.21,2.24,1.7,0.327,2.63,1.36,4.08
TGTGCTAGGTCAGTTGGTCAGCTAACGAGCTGCC,0.928,0.621,-0.546,-0.0513,0.565,1.23,0.656,1.19,-0.306,0.746,1.29,3.02,-0.307,0.199,0.18,0.0475,-0.625,0.36,-0.296,3.26
CGTCCAAGCTCAATGCTAGGTCAGTGAAAGCATT,-0.232,-0.0286,0.428,-0.0522,-0.887,0.167,-0.576,-0.605,-0.752,-0.627,0.189,0.0626,-1.2,-1.34,-0.137,0.0332,-0.275,0.319,-0.477,0.961
TTACCAAGGTGAAGATCGTTGATCCCTCTGTAGA,0.339,0.08,-0.422,0.141,-0.815,1.14,0.457,0.958,0.156,0.575,1.37,1.92,0.401,0.0725,0.177,0.123,-0.895,0.533,-0.66,1.26
AGAACGAGGTTATACGTAGATCAGGGAAGAAAGT,1.59,1.47,0.0402,1.32,-0.361,2.78,1.58,1.39,0.732,1,2.22,1.34,0.863,0.661,0.41,0.761,0.521,1.27,0.483,1.27
ACTATTAGTTGGGACGAGGGCAACCGATAGGTTG,0.251,0.126,-0.235,0.0169,0.305,0.354,0.695,0.305,0.0129,0.225,-0.0902,0.659,0.777,0.502,0.934,0.478,0.579,0.451,0.563,1.03
GGTAGTTGGTCAGTAAAAGGTCACACACCGGTCG,3.14,4.29,4.91,4.07,1.47,4.34,2.7,4.44,2.46,3.81,0.823,3.16,0.932,0.24,4.48,4.95,1.37,5.68,3,4.28
